Data as given in publication PMC4336329 (PLoS ONE, 2015).
Out of some 310,000 compounds screened, about 14,000 (4.5%) showed an effect of 50% or more. The effect is printed as a negative number. For the sample, strong results were picked, then their nearest neighbours and some compounds at random.

Each molecule was assayed against human ether-à-go-go-related gene (hERG) potassium channel (human, UniProt Q12809) (assay: primary screen, population patch clamp on CHO cells stably expressing hERG; higher = less effect of the substance).
Sequence of human ether-à-go-go-related gene (hERG) potassium channel (Q12809 whole entry, looked up): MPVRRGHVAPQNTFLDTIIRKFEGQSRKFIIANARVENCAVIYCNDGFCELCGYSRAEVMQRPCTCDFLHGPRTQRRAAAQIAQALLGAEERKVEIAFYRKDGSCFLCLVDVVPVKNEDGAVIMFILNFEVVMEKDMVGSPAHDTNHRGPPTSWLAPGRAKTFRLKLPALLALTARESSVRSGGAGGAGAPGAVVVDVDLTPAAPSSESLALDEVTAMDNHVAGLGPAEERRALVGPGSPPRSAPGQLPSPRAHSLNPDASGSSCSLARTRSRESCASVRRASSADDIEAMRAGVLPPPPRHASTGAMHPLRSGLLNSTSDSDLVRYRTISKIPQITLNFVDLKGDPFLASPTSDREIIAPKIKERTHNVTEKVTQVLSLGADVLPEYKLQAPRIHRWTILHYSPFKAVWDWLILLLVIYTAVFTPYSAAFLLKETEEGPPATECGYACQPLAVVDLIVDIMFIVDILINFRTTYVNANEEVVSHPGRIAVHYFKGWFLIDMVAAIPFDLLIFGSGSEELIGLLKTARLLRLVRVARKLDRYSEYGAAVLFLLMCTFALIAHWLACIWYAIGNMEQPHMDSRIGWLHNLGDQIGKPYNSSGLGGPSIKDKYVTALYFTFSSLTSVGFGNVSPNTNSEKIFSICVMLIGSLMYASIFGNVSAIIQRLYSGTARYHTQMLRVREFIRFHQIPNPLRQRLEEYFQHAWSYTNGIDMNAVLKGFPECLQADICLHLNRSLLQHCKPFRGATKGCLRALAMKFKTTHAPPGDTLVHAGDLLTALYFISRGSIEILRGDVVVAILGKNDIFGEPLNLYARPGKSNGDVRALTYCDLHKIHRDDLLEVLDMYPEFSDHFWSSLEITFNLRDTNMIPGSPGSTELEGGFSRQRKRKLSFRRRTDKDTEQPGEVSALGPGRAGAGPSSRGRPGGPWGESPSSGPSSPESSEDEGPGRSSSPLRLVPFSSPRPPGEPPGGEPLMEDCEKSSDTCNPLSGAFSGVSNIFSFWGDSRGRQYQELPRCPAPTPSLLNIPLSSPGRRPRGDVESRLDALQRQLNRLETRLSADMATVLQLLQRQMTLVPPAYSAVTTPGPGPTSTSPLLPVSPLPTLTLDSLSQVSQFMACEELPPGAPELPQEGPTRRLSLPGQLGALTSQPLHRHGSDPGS
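Also: peak tail current of the secondary pulse compared with the same well before compound.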

First: CC(O)[C@@H](C(=O)N1CCNCC1)n1cc(CCCCN)nn1.Cl (some centres unmarked)
Second: CCN1CCN(CCCNC(=O)c2cc3sccc3n2CC)CC1
The “hERG current change (%, negative = inhibition) at 10uM” value of the first is higher: 14.3% for the first, -40.8% for the second.

First: O=C(c1ccc(F)cc1)N1CCN(c2ccc([N+](=O)[O-])c(N3CCCCC3)c2)CC1
Second: O=C(c1ccc(F)cc1)N1CCN(c2ccc([N+](=O)[O-])c(N3CCOCC3)c2)CC1
The “hERG current change (%, negative = inhibition) at 10uM” value of the first is higher: -15.3% for the first, -58.3% for the second.

Compared with O=C(c1ccccc1)N1CCN(c2ccc([N+](=O)[O-])c(N3CCOCC3)c2)CC1, Cc1ccc(C(=O)N2CCN(c3ccc([N+](=O)[O-])c(N4CCOCC4)c3)CC2)cc1 is lower in “hERG current change (%, negative = inhibition) at 10uM” value: -7.22% for the first, -60% for the second.

Going from O=C(c1ccc2ccccc2c1)N1CCN(c2ccc([N+](=O)[O-])c(N3CCOCC3)c2)CC1 to O=C(c1cccc2ccccc12)N1CCN(c2ccc([N+](=O)[O-])c(N3CCOCC3)c2)CC1, the “hERG current change (%, negative = inhibition) at 10uM” value rises from -18.8% to -13.7%.

Compared with C=CCSc1n[nH]c(-c2ccc(OCCCC)cc2)n1, COc1ccc(-c2csc(COC(=O)C(C)(C)C)n2)cc1 is higher in “hERG current change (%, negative = inhibition) at 10uM” value: -7.32% for the first, 18% for the second.

Compared with Cc1cccc(N2CCN(C(=O)c3ccc4nc(-c5ccco5)c(-c5ccco5)nc4c3)CC2C)c1 (centres unmarked), COc1cccc(N2CCN(C(=O)c3ccc(=O)oc3)CC2C)c1 (centres unmarked) is lower in “hERG current change (%, negative = inhibition) at 10uM” value: 2.44% for the first, -59.7% for the second.

Going from COc1cccc(NC(=O)N2CCN(c3cccc(C)c3)C(C)C2)c1 (centres unmarked) to COC(=O)c1ccc(-c2nc(CN3CCN(Cc4cccc(C)c4)CC3)c(C)o2)cc1, the “hERG current change (%, negative = inhibition) at 10uM” value falls from -16% to -25.3%.

Compared with CC(C)CCNc1cc(=O)n(C)c(=O)n1C, Cc1ccc(NC(=O)COC(=O)Cn2c(C)csc2=O)cc1C is lower in “hERG current change (%, negative = inhibition) at 10uM” value: 4.5% for the first, 2.05% for the second.

Going from CC(C)c1ccc(NC2CCCN(C(=O)c3cccnc3)C2)cc1 (centres unmarked) to CC(C)c1ccc(/C=N\NC(=O)c2ccc(Cn3cccn3)o2)cc1, the “hERG current change (%, negative = inhibition) at 10uM” value falls from 0.148% to -42%.

First: Cc1c(C(=O)Nc2ccc(F)cc2)sc2ncn(CC(=O)N3CCCCC3)c(=O)c12
Second: Cc1cc2c(NC(=O)Nc3ccc(F)cc3)cccc2nn1
The “hERG current change (%, negative = inhibition) at 10uM” value of the first is lower: 1.43% for the first, 8.16% for the second.

Going from O=C(N/N=C\c1c(O)ccc2ccccc12)c1ccc(Cn2cccn2)o1 to Cc1ccccc1/C=N\NC(=O)c1ccc(Cn2cccn2)o1, the “hERG current change (%, negative = inhibition) at 10uM” value falls from 9.2% to 4.98%.

First: O=C(N/N=C\c1ccc(Br)cc1)c1ccc(Cn2cccn2)o1
Second: O=C(N/N=C\c1cccc(Cl)c1)c1ccc(Cn2cccn2)o1
The “hERG current change (%, negative = inhibition) at 10uM” value of the first is higher: -34.1% for the first, -71.2% for the second.

Compared with O=C(N/N=C\c1ccc(Cl)s1)c1ccc(Cn2cccn2)o1, CCC(=O)N/N=C/c1ccc(OS(=O)(=O)c2ccccc2)cc1 is higher in “hERG current change (%, negative = inhibition) at 10uM” value: -57.2% for the first, -17.5% for the second.

Compared with O=C(OCCOCCN=C1NS(=O)(=O)c2ccccc21)c1ccccc1, Cc1cccc(CS(=O)(=O)Cc2ccc(C(=O)NCCc3ccccc3)o2)c1 is lower in “hERG current change (%, negative = inhibition) at 10uM” value: 2.47% for the first, -38.8% for the second.

Compared with COc1ccc(CNC(=O)CN(c2cccc(OC)c2)S(C)(=O)=O)cc1, COc1ccc(Cn2c(-c3ccc(OC)cc3)nc3ccccc32)cc1 is lower in “hERG current change (%, negative = inhibition) at 10uM” value: 2.47% for the first, -36.9% for the second.

Compared with Clc1cccc(NCc2nnc(SCc3ccccc3)o2)c1, COc1cccc2cc(C(=O)NC(C)c3ccccc3)c(=O)oc12 (centres unmarked) is higher in “hERG current change (%, negative = inhibition) at 10uM” value: 3.21% for the first, 16.3% for the second.

First: CCOc1ccc2[nH]c(=O)c(CN(CCO)C(=O)c3ccc(OC)c(OC)c3)cc2c1
Second: COc1ccc(OC)c(-n2c(=S)[nH]c3cc(C(=O)N4CCC(C(N)=O)CC4)ccc3c2=O)c1
The “hERG current change (%, negative = inhibition) at 10uM” value of the first is higher: -0.583% for the first, -2.14% for the second.

Going from CCCCCCN1C=CC(=C2C(=O)c3ccccc3C2=O)C=C1 to CCCCCN1C=CC(=C2C(=O)c3ccccc3C2=O)C=C1, the “hERG current change (%, negative = inhibition) at 10uM” value falls from 10.5% to -61%.

Going from CCCCN1C=CC(=C2C(=O)c3ccccc3C2=O)C=C1 to CCc1nn(CC(=O)NCCCN(Cc2ccccc2)C(C)C)c(=O)c2cc3sccc3n12, the “hERG current change (%, negative = inhibition) at 10uM” value falls from -1.69% to -43.8%.

First: CCOC(=O)c1c(C)cc(C)n2c1nc1ccccc12
Second: CCOC(=O)c1cc(-c2ccccc2C)nn1CC1CC(c2ccc(OC)cc2)=NO1 (centres unmarked)
The “hERG current change (%, negative = inhibition) at 10uM” value of the first is lower: -38.8% for the first, 3.54% for the second.

Going from CN(Cc1c(C(=O)N/N=C/c2ccccc2)nnn1-c1nonc1N)C1CCCCC1 to O=C(CCc1nnc(C2CCCCC2)o1)N1CCN(Cc2ccccc2)CC1, the “hERG current change (%, negative = inhibition) at 10uM” value falls from 8.4% to 5.53%.

First: CCN(Cc1ccccc1)c1ccc(/C=N/N=C(N)N)cc1
Second: NC(N)=N/N=C/c1ccc(OS(=O)(=O)c2ccccc2)cc1
The “hERG current change (%, negative = inhibition) at 10uM” value of the first is higher: -25% for the first, -55.6% for the second.

Going from COc1ccc(/C=N\N=C(N)N)cc1.O=[N+]([O-])O to NC(N)=N/N=C/c1ccc(N(c2ccccc2)c2ccccc2)cc1.O=[N+]([O-])O, the “hERG current change (%, negative = inhibition) at 10uM” value falls from -1.01% to -50.8%.

First: CN(C)/N=C/c1ccc(OS(=O)(=O)c2ccccc2)cc1
Second: Cc1ccc(-c2nc(CS(=O)(=O)CC(=O)N3CCc4ccccc4C3)c(C)o2)cc1
The “hERG current change (%, negative = inhibition) at 10uM” value of the first is higher: 8.55% for the first, -16% for the second.

First: COc1ccc(C(CNC(=O)COc2cc(C)ccc2Cl)N2CCCCC2)cc1 (centres unmarked)
Second: N#CCCNC(=O)Cn1c(COc2ccc(Cl)cc2)nc2ccccc21
The “hERG current change (%, negative = inhibition) at 10uM” value of the first is higher: 1.57% for the first, -24.5% for the second.

First: O=C(c1ccc2c3c(cccc13)CC2)C1CCCN(C(=O)c2ccc(=O)[nH]c2)C1 (centres unmarked)
Second: Cc1oc(-c2ccc(Cl)cc2)nc1CN1CCC(C(=O)N2CCc3ccccc3C2)CC1
The “hERG current change (%, negative = inhibition) at 10uM” value of the first is higher: 4.99% for the first, -74% for the second.

First: CC(C)c1nc2oc3c(N(C)CCO)ncnc3c2c2c1CCC2
Second: CC(C)c1nc2oc3c(NCC4CCCO4)ncnc3c2c2c1CCC2 (centres unmarked)
The “hERG current change (%, negative = inhibition) at 10uM” value of the first is lower: -28.1% for the first, -27.4% for the second.

Going from CC(C)Cc1nc2oc3c(NCC4CCCO4)ncnc3c2c2c1CCC2 (centres unmarked) to CC(C)Cc1nc2oc3c(NCC(C)O)ncnc3c2c2c1CCCC2 (centres unmarked), the “hERG current change (%, negative = inhibition) at 10uM” value rises from -35.8% to -7.54%.

Going from CC(C)Cc1nc2oc3c(NCc4cccnc4)ncnc3c2c2c1CCC2 to CC(C)c1nc2oc3c(NCc4cccnc4)ncnc3c2c2c1CCC2, the “hERG current change (%, negative = inhibition) at 10uM” value rises from -50.8% to -50.2%.

First: Cc1ccc(Cn2c(Sc3nccc(C)n3)nc3c2c(=O)[nH]c(=O)n3C)cc1
Second: Cc1oc(-c2ccc(-c3ccccc3)cc2)nc1CN1CCN(CC(=O)N(C)C)CC1
The “hERG current change (%, negative = inhibition) at 10uM” value of the first is higher: -8.13% for the first, -53% for the second.

First: Cc1ccc(/C=C/c2nc3ccccc3s2)s1
Second: O=C(Nc1cc(-c2nc3ccccc3s2)ccc1Cl)c1ccc2c(c1)OCO2
The “hERG current change (%, negative = inhibition) at 10uM” value of the first is lower: 3.83% for the first, 7.51% for the second.

Going from Cc1oc(-c2ccccc2)nc1C(=O)O to Cc1oc(-c2ccccc2)nc1CS(=O)CC(=O)N1CCc2ccccc2C1 (centres unmarked), the “hERG current change (%, negative = inhibition) at 10uM” value falls from 17% to -20.5%.

Going from Cc1oc(-c2ccc(Cl)cc2)nc1CN1CCC(C(=O)N2CCN(Cc3ccccc3)CC2)CC1 to COc1ccccc1C1CCN(c2cc(O)ccc2[N+](=O)[O-])CC1, the “hERG current change (%, negative = inhibition) at 10uM” value rises from -69.1% to 4.65%.

First: CCC/C(O)=C1\C(=O)CC(C)(C)CC1=Nc1ccccc1OC
Second: CCn1c(C(=O)N2CCc3ccccc3C2)cc2sccc21
The “hERG current change (%, negative = inhibition) at 10uM” value of the first is lower: -13.4% for the first, -3.24% for the second.

Compared with COCCN(C(=O)CCC(=O)Nc1nccs1)C(C(=O)NC(C)(C)C)c1ccc(C)cc1 (centres unmarked), Cc1cccc(NS(=O)(=O)c2nnc(NC(=O)c3cccc(C)c3)s2)c1 is lower in “hERG current change (%, negative = inhibition) at 10uM” value: 5.03% for the first, 2.44% for the second.

First: CCOC(=O)c1nc2nc(C)c(Cl)c(=O)n2[nH]1
Second: CCc1nn(CC(=O)NCCCN(CC)CC)c(=O)c2cc3sc(C)cc3n12
The “hERG current change (%, negative = inhibition) at 10uM” value of the first is lower: 0.341% for the first, 7.73% for the second.

Going from CCc1nn(CC(=O)NCCCN2CCc3ccccc3C2)c(=O)c2cc3sccc3n12 to CCc1nn(CC(=O)NCCCN2CCCC2=O)c(=O)c2cc3sccc3n12, the “hERG current change (%, negative = inhibition) at 10uM” value rises from -70.2% to -12.3%.

Going from CCc1cc2c(cc3c(=O)n(CC(=O)NCCCN4CCCCCC4)nc(CC)n32)s1 to CCc1nn(CC(=O)NCCCN2CCN(C)CC2)c(=O)c2cc3sc(C)cc3n12, the “hERG current change (%, negative = inhibition) at 10uM” value rises from -72.7% to 14.8%.

First: CCc1nn(CC(=O)NCCCN(C)Cc2ccccc2)c(=O)c2cc3sc(C)cc3n12
Second: CCCCN(CCCNC(=O)Cn1nc(CC)n2c(cc3sc(C)cc32)c1=O)Cc1ccccc1
The “hERG current change (%, negative = inhibition) at 10uM” value of the first is lower: -69.9% for the first, -47.1% for the second.

Compared with CCc1nn(CC(=O)NCCCN(CC)Cc2ccccc2)c(=O)c2cc3sccc3n12, CCc1cc2c(cc3c(=O)n(CC(=O)NCCCN(CC)CC)nc(CC)n32)s1 is higher in “hERG current change (%, negative = inhibition) at 10uM” value: -50.2% for the first, -34.9% for the second.

Going from CCc1nn(CC(=O)NCCCN2CCN(C)CC2)c(=O)c2cc3sccc3n12 to CCc1nn(CC(=O)NCCCN2CCOCC2)c(=O)c2cc3sccc3n12, the “hERG current change (%, negative = inhibition) at 10uM” value rises from 7.04% to 16.2%.

Compared with CN1Cc2c(N3CCOCC3)nc3sc(C#N)c(N)c3c2CC1(C)C, CC(=O)N1CCC(N(C(=O)Nc2ccc(C)c(C)c2)C2CCCC2)CC1 is lower in “hERG current change (%, negative = inhibition) at 10uM” value: -8.57% for the first, -31.2% for the second.

Compared with Cc1nnc(SCC2=C(C(=O)[O-])N3C(=O)C(NC(=O)Cc4ccccc4)C3SC2)s1.[Na+] (centres unmarked), CCn1c(C(=O)NCCCN2CCc3ccccc3C2)cc2sccc21 is lower in “hERG current change (%, negative = inhibition) at 10uM” value: 9.74% for the first, -64% for the second.
